# Assay outcomes as filed in PubChem.
# PINK1 modulator – A Quantitative High throughput Screen to Identify Chemical Modulators of PINK1 Expression; Potency, µM (titrated, usually from 76.6 µM), for inactives: at the top dose activation (PINK1 increase), most hits filed as activators; AID 624263, 2012; hit rate 0.2% among 410,000; PINK1 immunofluorescence, high-content cytometry, 24 h; active = well fitted activation curve with a large enough effect; inconclusive = small, poorly fitted or top-dose-only effect; cell line not stated here; note: potency is the fitted concentration of half-maximal effect; % of control where 0% means no effect; nearly all actives have a fitted effect of over 65% in size
#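 Cells are seeded, rested 12 hours, then given compound at five concentrations or DMSO for 24 hours. After fixation, blocking and antibody staining, PINK1 amount and mitochondrial localization are scored; CCCP serves as control.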
# LDHA inh – qHTS assay for inhibitors of human lactate dehydrogenase; activity change, % (values are at about 110 or 230 µM); hit rate 0.15% among 480,000; L-lactate dehydrogenase A chain (Homo sapiens), P00338; purified LDHA, NADH/diaphorase-resazurin fluorescence; active compounds read low; in the data active = activity change below about -30%; inconclusive = mostly about -25% to -30%;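 note: plate controls were DMSO wells for no effect and wells without enzyme for full effect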
#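 Resorufin fluorescence (ex540/em590), read at 0 and 20 min after diaphorase/resazurin addition, reports the NADH left after a 5 min room-temperature reaction of 2 nM human LDH5 with 0.06 mM NADH and 0.2 mM pyruvate.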
# Vif-APOBEC3F blk – qHTS for Inhibitors of Vif-A3F Interactions: qHTS; HeLa A3F-eYFP + Vif (tagged APOBEC3F with the HIV-1 protein that degrades it), YFP fluorescence increase; Potency, µM (titrated, usually from 46.1 µM), for the others: at the top dose activity, negative = active; hit rate 0.2% among 390,000; note: potency is the fitted concentration of half-maximal effect; % of control where 0% means no effect; nearly all actives have a fitted effect of over 65% in size
#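 Fluorescence increase (Ex 488/Em 500-530) after overnight compound treatment at 37 deg C flags inhibition of Vif-driven A3F-eYFP loss in stable HeLa A3F-eYFP/Vif cells seeded overnight beforehand.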
# Vif-APOBEC3G blk – qHTS for Inhibitors of Vif-A3G Interactions: qHTS | DNA dC->dU-editing enzyme APOBEC-3G (Homo sapiens), Q9HC16 | HeLa A3G-eYFP + Vif (tagged APOBEC3G with the HIV-1 protein that degrades it), YFP fluorescence, overnight | Potency, µM (top dose mostly 46.1 µM), for inactives: at the top dose activity, negative = active, usual class: inhibitors | hit rate 0.076% among 410,000 | AID 602310, 2012; note: potency is the fitted concentration of half-maximal effect; % is set by controls: 0 for no effect and ±100 for the full control effect; nearly all actives have a fitted effect of over 60% in size
# Target sequence (Q9HC16 whole entry, looked up): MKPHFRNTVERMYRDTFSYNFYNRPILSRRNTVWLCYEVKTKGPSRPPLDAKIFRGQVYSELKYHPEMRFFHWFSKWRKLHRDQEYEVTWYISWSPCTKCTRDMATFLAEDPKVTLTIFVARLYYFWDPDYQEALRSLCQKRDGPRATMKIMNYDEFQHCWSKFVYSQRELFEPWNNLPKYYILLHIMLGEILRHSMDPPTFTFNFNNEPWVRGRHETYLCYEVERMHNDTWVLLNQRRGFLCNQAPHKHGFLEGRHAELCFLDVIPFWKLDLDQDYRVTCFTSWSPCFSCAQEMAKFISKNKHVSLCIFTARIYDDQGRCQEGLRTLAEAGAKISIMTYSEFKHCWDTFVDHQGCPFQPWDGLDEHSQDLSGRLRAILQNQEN
#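 Read-out is eYFP fluorescence (Ex 488/Em 500-530) from Vif-expressing HeLa A3G-eYFP cells; more signal means A3G escaped Vif-mediated degradation. Cells plated overnight, compound pinned in, incubated overnight at 37 deg C.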
# PTHR1 agonist – qHTS for PTHR1 Agonists: Primary Screen | HEK293 GP2 PTHR1 cells, GloSensor cAMP luminescence, 1 h | Potency, µM (series often up to 115 µM), for inactives: top-dose activation, actives largely listed as activators | hit rate 0.075% among 410,000; note: potency is the fitted concentration of half-maximal effect; nearly all actives have a fitted effect of over 55% in size
#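 HEK-293-derived GP2 cells expressing PTHR1 and a GloSensor cAMP reporter, 3,000/well, plated overnight, given luciferin plus IBMX (each 0.5 mM as added) for 1 h at 37 °C, then compound for 1 h at 37 °C. Luminescence was read after 15 min at room temperature.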
# IDH1 R132H inh – qHTS for Inhibitors of mutant isocitrate dehydrogenase 1 (IDH1): qHTS; IDH1-R132H enzyme, NADPH consumption, diaphorase/resazurin fluorescence; Isocitrate dehydrogenase [NADP] cytoplasmic (Homo sapiens), O75874; Potency, µM (titrated, usually from 76.6 µM), for the others: top-dose activity change, negative = inhibition, most hits filed as inhibitors; AID 602179, 2012; hit rate 0.093% among 390,000; note: potency is the fitted concentration of half-maximal effect; % is set by controls: 0 for no effect and ±100 for the full control effect; nearly all actives have a fitted effect of over 65% in size
#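 IDH1-R132H (0.5 ug/mL dispensed) in pH 7.5 Tris buffer was preincubated 30 min with compound, then given a substrate mix of 0.016 mM NADPH and 2 mM alpha-KG for 80 min at room temperature; remaining NADPH was read by diaphorase/resazurin fluorescence.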
# The depositor's hits bear a star; i = inactive; ? = inconclusive; . = no result given; [ ] = another dose, or the depositor's remark. An excerpt weighted towards active compounds, which were near 0.59% of everything screened. Unless noted, calls come from the whole dose curve; as a rule, active = well fitted curve in the direction sought with a large enough effect; inconclusive = small, poorly fitted or top-dose-only effect, or another doubt; inactive = no such curve, though single readings can be large; an effect the other way counts as inactive or inconclusive.
SMILES,PINK1 modulator,LDHA inh,Vif-APOBEC3F blk,Vif-APOBEC3G blk,PTHR1 agonist,IDH1 R132H inh
CC(=O)Nc1ccc(S(=O)(=O)Nc2cc(C)cn(Cc3ccccc3)c2=O)cc1,20%,27,22µM*,-14%,i,2%
CC(C)(C)Cc1c(-c2ccc(C#N)cc2)nc2c(Cl)cc(C(F)(F)F)cn12,35µM*,-9,.,-4%,-63%,.
O=C(NN=Cc1c(O)ccc2ccccc12)c1ccc2c(c1)OCO2,?,2,7.9µM*,?,-47%,18%
COc1ccc(C=NNc2ccc([N+](=O)[O-])cn2)cc1,11µM*,0,?,0%,-12%,-1%
O=c1c(O)c(-c2cccs2)oc2ccccc12,-5%[38.3 µM],-9,2.8µM*,?,i,1%
N#CC1=C(N)Oc2cc(N)ccc2C1c1ccc(F)cc1F (stereo not drawn),10%,7,22µM*,13µM*,-14%,-7%
CC(C)Cn1nc(C(=O)Nc2nc3c(s2)CN(C)CC3)c2ccccc2c1=O,.,2,.,.,.,.
Cc1cc(N/N=C/c2c(O)ccc3ccccc23)nc(NCc2ccccc2)n1,.,14,.,.,.,.
N#C/C(=C/c1ccc(O)cc1)c1ccc(C(F)(F)F)cn1,.,1,.,.,.,.
C=C(C)C1CC=C(C)/C(=N/NC(=S)Nc2ccc(C)cc2)C1 (stereo not drawn),.,5,.,.,.,.
CS(=O)(=O)c1ccc(C(=O)OCC(=O)NC23CC4CC(CC(C4)C2)C3)cc1[N+](=O)[O-],1%,-10,?,-26%,i,32µM*
CC(C)(C)S(=O)N1Cc2cc(C(=O)O)nc(-c3cccc(-c4cc5ccccc5o4)c3)c2[C@H]1CCO (stereo partly drawn),0%,-32*,.,-4%,-24%,.
CN(c1ccc(F)cc1)S(=O)(=O)c1ccc2[nH]cc(C(=O)O)c(=O)c2c1,3%,-30*,6%,-1%,i,-3%
Cc1ccc(N=C2NC(=O)/C(=C/c3cccn3C)S2)cc1,?,-2,?,5µM*,-6%,10%
Cn1c(=O)c2sccc2n(CC(=O)NCC2CCCO2)c1=O (stereo not drawn),.,-41*,.,.,.,.
c1ccc(-c2cn(-c3ccccc3)c3[n+]2CCS3)cc1,-1%,-15,-11%,2%,-27%,6%
COc1ccc(C(=O)NC(CC(=O)O)c2ccc(C(C)(C)C)cc2)cc1 (stereo not drawn),.,4,.,.,.,.
Cn1c(CCc2ccccc2)nc2cc(NC(=O)c3ccc(C#N)cc3)ccc21,.,-9,.,.,.,.
CN1CCc2c(c(N3CCOCC3)nc3sc(C(=O)Nc4ccccc4)c(N)c23)C1,.,0,.,.,.,.
O=C(NC(=S)N1CCN(c2ccccn2)CC1)c1ccccc1,3%,-13,22µM*,2%,i,0%
COc1ccccc1-n1[nH]c(C)c(Cc2cccc(Cl)c2)c1=O,.,6,.,.,.,.
Cc1cc(C(=O)Nc2ccc3c(c2)CCC3)c(C)s1,.,3,.,.,.,.
COC(=O)c1ccc(Cl)cc1NC(=O)N1CC=C(c2c[nH]c3ccccc23)CC1,0%,-6,22µM*,?,i,2%
COC(=O)c1ccc(C2c3c(-c4ccc(Br)cc4)n[nH]c3C(=O)N2c2ccc(Cl)cc2)cc1 (stereo not drawn),?,-2,-1%,-20%,i,-12%
COc1ccc(Cl)cc1NC(=O)CSc1nc2c(oc3ccccc32)c(=O)n1Cc1ccco1,0%,-8,5%,8%,i,5%
Cc1cc2c(c(SCC(=O)Nc3ccccc3)n1)C(=O)OC2,.,-37*,.,.,.,.
CN1CC=C2C(C#N)=C(N)C(C#N)(C#N)[C@H](c3cccs3)[C@H]2C1,?,1,?,-11%,i,3%
